# Assay outcomes: PubChem BioAssay, Broad Institute
# IDE exosite FP: displaces the probe from the exo-site of human IDE; purified IDE, FL-6b probe fluorescence polarization; stronger effect = lower value; P14735; 17,000 compounds, 6.3% hits; z-score at 20 µM;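 active = z-score of -3 or lower, meaning strong loss of probe binding signal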;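 also: His-tagged human IDE residues 42-1019 made in E. coli with 30 nM FL-6b probe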
# Numbers stand for hits; n = inactive. Shown is part of a subset that was picked to be rich in hits.
SMILES,IDE exosite FP
COc1cccc(-c2ccc([C@H]3[C@H](CO)N4CCCCN(C(=O)c5ccc6c(c5)OCO6)C[C@@H]34)cc2)c1,n
COc1ccc(NC(=O)N2CC(=O)N3[C@H](C2)[C@@H](c2ccc(C#CCC4CCCC4)cc2)[C@@H]3CO)cc1,n
C[C@@H]1CN([C@H](C)CO)C(=O)c2cc(N(C)C)ccc2O[C@@H]1CN(C)Cc1ccc(Oc2ccccc2)cc1,n
Cc1noc(C)c1S(=O)(=O)Nc1ccc2c(c1)CC(=O)N([C@H](C)CO)C[C@H](C)[C@H](CN(C)Cc1ccc(Oc3ccccc3)cc1)O2,n
COc1ccccc1-c1ccc([C@H]2[C@@H](C#N)N(C(=O)CN(C)C)[C@@H]2CO)cc1,-4.2
C[C@H](CO)N1C[C@H](C)[C@@H](CN(C)Cc2ccc(C(=O)O)cc2)OCCCC[C@H](C)Oc2ccc(N(C)C)cc2C1=O,n
N#C[C@H]1[C@H](c2ccc(C#CC3CC3)cc2)[C@H](CO)N1C(=O)Cc1ccccn1,n
CC(=O)N1CC(=O)N2[C@H](CO)[C@@H](c3ccc(C#Cc4cccnc4)cc3)[C@H]2C1,n
COCC(=O)N1CC2(CCN(Cc3ccccc3)CC2)c2c([nH]c3cc(OC)ccc23)[C@@H]1CO,n
COc1cccc(C(=O)N2C[C@H]3[C@@H](c4ccccc42)[C@@H](CO)N3C(=O)c2cccc(F)c2)c1,n
O=C(Nc1ccccc1)N1CCCCN2[C@@H](CO)[C@@H](c3ccc(C#Cc4cccnc4)cc3)[C@@H]2C1,n
O=S(=O)(c1ccccc1)N1CC2(C1)[C@H](c1ccccc1)[C@H](CO)N2CCC(F)(F)F,n
Cc1cccc(-c2ccc([C@H]3[C@H]4CN(S(=O)(=O)c5ccccc5C)CCCCN4[C@H]3CO)cc2)c1,n
OC[C@H]1[C@@H](c2ccc(-c3ccccc3F)cc2)[C@H]2CN(Cc3ccncc3)CCCCN21,n
Cc1noc(C)c1NC(=O)Nc1ccc2c(c1)C(=O)N([C@@H](C)CO)C[C@@H](C)[C@@H](CN(C)Cc1ccc3c(c1)OCO3)OCCCC[C@@H](C)O2,n
C[C@@H]1CN([C@@H](C)CO)C(=O)CCCn2cc(nn2)CO[C@@H]1CN(C)S(=O)(=O)c1cccc(C#N)c1,n
O=C(c1cccnc1)N1CC(=O)N2[C@H](C1)[C@@H](c1ccc(/C=C/c3ccccc3)cc1)[C@@H]2CO,-7.7
CC(C)CC#Cc1ccc([C@H]2[C@H]3CN(C(=O)Cc4ccccc4)CC(=O)N3[C@H]2CO)cc1,n
COc1ccccc1C#Cc1ccc([C@@H]2[C@H](CO)N3CCCCN(C(=O)C4CCC4)C[C@@H]23)cc1,-10.5
O=C(c1cccc(F)c1)N1CC(=O)N2[C@@H](CO)[C@H](c3ccc(-c4cccnc4)cc3)[C@@H]2C1,n
CCNC(=O)[C@@H]1[C@@H](CO)[C@@H]2Cn3c(cccc3=O)[C@@H]2N1C(=O)CC1CC1,n
CC(C)NC(=O)N1[C@H](CO)[C@@H](c2ccccc2)C12CN(Cc1cc(F)cc(F)c1)C2,n
O=S(=O)(c1cccc(F)c1)N1CC[C@@H]2[C@H](CO)Nc3ccc(C#Cc4ccccc4F)cc3[C@@H]21,n
COc1cccc(C#Cc2ccc([C@@H]3[C@H]4CN(C(C)=O)CC(=O)N4[C@H]3CO)cc2)c1,-3.9
O=C(Nc1ccccc1)N1CC(=O)N2[C@H](CO)[C@H](c3ccc(C#Cc4cccnc4)cc3)[C@H]2C1,n
SMILES,IDE exosite FP
O=C(CN1CCOCC1)N1CCCCN2[C@H](C1)[C@H](c1ccc(C#Cc3ccccc3)cc1)[C@@H]2CO,-13
O=C(NC[C@H]1[C@@H](c2ccccc2)[C@@H](CO)N1Cc1ccccn1)NC1CCCC1,n
COc1cccc(C#Cc2ccc([C@H]3[C@@H](CO)N(C(=O)C4CCC4)[C@H]3C#N)cc2)c1,n
O=C(C1CCOCC1)N1CC(=O)N2[C@H](CO)[C@@H](c3ccc(/C=C/c4ccccc4)cc3)[C@H]2C1,n
Cc1ccccc1S(=O)(=O)N1CCCCN2[C@H](CO)[C@@H](c3ccc(-c4cccc(F)c4)cc3)[C@@H]2C1,-7.34
CN1CCCCN2[C@H](C1)[C@@H](c1ccc(C#Cc3ccccc3F)cc1)[C@@H]2CO,-3.4
CC(C)(C)[S@@](=O)N1Cc2cc(C(=O)N3CCOCC3)nc(-c3cccc(-c4ccccc4F)c3)c2[C@H]1CCO,n
COc1ccc(S(=O)(=O)Nc2ccc3c(c2)OC[C@@H](C)N(Cc2cc(F)ccc2F)C[C@@H](C)[C@H](OC)CN(C)C3=O)cc1,n
Cc1noc(C)c1S(=O)(=O)N(C)C[C@H]1OCc2ccccc2-c2c(n(C)c3ccccc23)C(=O)N([C@H](C)CO)C[C@@H]1C,n
CN(C)C(=O)c1ccc(-c2ccc([C@@H]3[C@@H](CO)N4C(=O)CN(C(=O)C5CCC5)C[C@@H]34)cc2)cc1,n
CC(C)(O)C#Cc1ccc([C@@H]2[C@@H](CO)N3CCCCN(C(=O)c4cccc(F)c4)C[C@@H]23)cc1,n
N#C[C@@H]1[C@H](c2ccc(-c3ccccc3)cc2)[C@H](CO)N1C(=O)Cc1ccccc1,n
O=C(CN1CCOCC1)N1CCCCN2[C@H](CO)[C@H](c3ccc(C#Cc4ccccc4F)cc3)[C@@H]2C1,-5
C/C=C/c1ccc([C@H]2[C@@H](CO)N(CC3CCCC3)[C@H]2CNC(=O)NC(C)C)cc1,n
COCC#Cc1ccc([C@H]2[C@@H](CO)N3C(=O)CN(C(=O)c4cccnc4)C[C@@H]23)cc1,n
O=C(c1ccncc1)N1CC(=O)N2[C@H](CO)[C@@H](c3ccc(-c4ccccc4)cc3)[C@H]2C1,n
CN(C[C@H]1[C@@H](c2ccccc2)[C@H](CO)N1C(=O)C1CCC1)C(=O)c1ccccn1,n
OC[C@@H]1[C@H](c2ccc(-c3ccccc3F)cc2)[C@@H]2CN(Cc3ccncc3)CCCCN12,n
COc1ccc(S(=O)(=O)N(C)C[C@@H]2OCCCC[C@H](C)Oc3ccc(NC(=O)Cc4ccccc4)cc3C(=O)N([C@H](C)CO)C[C@@H]2C)cc1,n
CN1CCCCN2[C@H](CO)[C@@H](c3ccc(C#Cc4ccccc4F)cc3)[C@@H]2C1,-8.62
CN(C)C(=O)c1ccc(-c2ccc([C@@H]3[C@@H](CO)N4C(=O)CN(C(=O)CC5CC5)C[C@@H]34)cc2)cc1,n
C/C=C/c1ccc([C@@H]2[C@@H](CO)N(C(C)=O)[C@H]2CN(C)S(C)(=O)=O)cc1,n
O=C(Nc1ccc(C(F)(F)F)cc1)N1[C@@H]2CNC[C@H]1C2c1ccc(-c2ccccc2F)cc1 (stereo not given in full),n
C/C=C/c1ccc([C@@H]2[C@@H](CO)N(C(C)=O)[C@@H]2CNC(=O)c2ccccc2)cc1,n
O=C(c1ccc(F)cc1)N1CC(=O)N2[C@H](CO)[C@H](c3ccc(/C=C/c4ccccc4)cc3)[C@@H]2C1,n
SMILES,IDE exosite FP
O=C(O)[C@@H]1[C@@H](CO)[C@@H]2Cn3c(ccc(/C=C/c4ccccc4)c3=O)[C@@H]2N1Cc1ccc2c(c1)OCO2,n
CCCNC(=O)N1CC2(C1)CN(C(=O)c1ccccc1)[C@@H](CO)c1[nH]c3cc(OC)ccc3c12,n
O=C(c1cccnc1)N1CC(=O)N2[C@H](CO)[C@H](c3ccc(C#CCC4CCCC4)cc3)[C@@H]2C1,n
COc1ccccc1-c1ccc([C@@H]2[C@H](C#N)N(C(=O)C3CCC3)[C@H]2CO)cc1,n
COc1cccc(-c2ccc([C@@H]3[C@@H](CO)N4CCCCN(C(=O)c5ccc(F)cc5)C[C@H]34)cc2)c1,n
O=C(c1ccc(F)cc1)N1CC(=O)N2[C@H](C1)[C@@H](c1ccc(-c3cccnc3)cc1)[C@@H]2CO,n
O=C(C1CCC1)N1CC2(C1)[C@H](c1ccccc1)[C@@H](CO)N2Cc1nccs1,n
COc1cccc(-c2ccc([C@H]3[C@H](C#N)N(C(=O)c4ccccn4)[C@H]3CO)cc2)c1,n
